Sampled rows, rich in hits. Any-hit rate of the full collection: about 11%.
PLK1 PBD inh: qHTS for Inhibitors of PLK1-PDB (polo-like kinase 1 - polo-box domain): Primary Screen; Potency, µM, for inactives: max response, negative = inhibition, hits mostly inhibitors; actives 2.8% (n = 360,000); Plk1 PBD binding of FITC phosphopeptide, fluorescence polarization; Serine/threonine-protein kinase PLK1 (Homo sapiens), P53350; also: series mostly up to about 57 µM; % is scaled to controls: 0 for no effect and ±100 for the full control effect; nearly all actives have a fitted effect of over 65% in size
Target sequence (P53350 whole entry, looked up, the tested form may be a part): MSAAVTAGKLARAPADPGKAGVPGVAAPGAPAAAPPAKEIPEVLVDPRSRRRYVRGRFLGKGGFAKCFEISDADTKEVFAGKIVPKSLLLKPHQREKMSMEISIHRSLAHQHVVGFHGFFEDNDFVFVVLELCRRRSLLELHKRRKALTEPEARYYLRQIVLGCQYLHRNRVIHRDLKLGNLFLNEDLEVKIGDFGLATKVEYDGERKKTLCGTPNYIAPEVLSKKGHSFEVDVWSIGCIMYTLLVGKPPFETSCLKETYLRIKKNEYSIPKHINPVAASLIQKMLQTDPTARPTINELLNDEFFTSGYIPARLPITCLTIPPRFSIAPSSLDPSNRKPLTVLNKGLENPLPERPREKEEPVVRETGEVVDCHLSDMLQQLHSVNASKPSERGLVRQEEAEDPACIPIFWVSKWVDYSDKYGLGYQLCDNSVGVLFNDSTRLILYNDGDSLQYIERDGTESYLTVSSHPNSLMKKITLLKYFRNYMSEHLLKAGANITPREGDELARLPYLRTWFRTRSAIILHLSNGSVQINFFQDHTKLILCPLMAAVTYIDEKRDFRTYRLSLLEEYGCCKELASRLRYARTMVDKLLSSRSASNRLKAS
BAZ2B block: qHTS Assay for Inhibitors of BAZ2B | actives 4.4% (n = 360,000) | AlphaScreen BAZ2B-H3K14Ac peptide displacement | Potency, µM (series often up to 114 µM), inactives show at the top dose activity change, negative = inhibition, actives largely listed as inhibitors; also: % is scaled to controls: 0 for no effect and ±100 for the full control effect; nearly all actives have a fitted effect of over 60% in size
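BAZ2B (50 nM) with biotin-H3(5-23)K14Ac peptide (50 nM) in PBS pH 7.4, 0.01% Tween-20, preformed 30 min, then compound 30 min at room temperature; top concentration 110uM. AlphaScreen streptavidin donor/nickel chelate acceptor beads (10 ug/mL final), 20 min dark, signal read.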
HP1b binding inh: HTS for Inhibitors of HP1-beta Chromodomain Interactions with Methylated Histone Tails; AlphaScreen HP1-beta / biotin-H3K9me3 peptide binding; actives 0.56% (n = 390,000); Chromobox protein homolog 1 (Homo sapiens), P83916; Potency, µM (top dose mostly 114 µM), for the others: top-dose activity change, negative = inhibition, usual class: inhibitors; also: nearly all actives have a fitted effect of over 70% in size
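Compound inhibition of the preformed complex between 50 nM HP1-beta and 50 nM biotinylated H3K9me3 peptide was read by AlphaScreen. Buffer was PBS pH 7.4 with 0.01% Tween-20. Incubations ran 30 min at room temperature, with 10 ug/mL donor/acceptor beads.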
G9a block: qHTS Assay for Inhibitors of Histone Lysine Methyltransferase G9a; G9a H3K9 monomethylation, AlphaScreen, 2 h; Potency, µM (doses to about 102 µM), for inactives: at the highest dose activity, negative = inhibition, usual class: inhibitors; actives 8.8% (n = 350,000); AID 504332, 2011; also: % is scaled to controls: 0 for no effect and ±100 for the full control effect; nearly all actives have a fitted effect of over 75% in size
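Using a bead-based AlphaScreen, monomethylated H3K9 product from 2 h room-temperature reactions (G9a 20 nM, peptide 500 nM, SAM 20 uM) was detected with 0.5 ug/mL rabbit anti-H3K9me1 antibody.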
VDR inh: Inhibitors of the vitamin D receptor (VDR): qHTS | VDR-SRC2-3 peptide fluorescence polarization, 2 h | AID 504847, 2011 | actives 0.93% (n = 400,000) | Potency, µM, inactives show max response, negative = inhibition, actives largely listed as inhibitors; also: % is scaled to controls: 0 for no effect and ±100 for the full control effect
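Reagent solutions, kept cold and dark, are dispensed first; compounds are then pinned in at 23 nl, plates briefly spun, and incubated 2 h at ambient temperature. Inhibition of VDR–SRC2-3 peptide binding is read by fluorescence polarization.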
JMJD2A Tudor inh: qHTS Assay for Inhibitors of JMJD2A-Tudor Domain; Lysine-specific demethylase 4A (Homo sapiens), O75164; AlphaScreen JMJD2A-Tudor / H3K4me3 peptide binding; Potency, µM (series often up to 114 µM), inactives show top-dose activity change, negative = inhibition, actives largely listed as inhibitors; actives 4.4% (n = 390,000); AID 504339, 2011; also: % is scaled to controls: 0 for no effect and ±100 for the full control effect; nearly all actives have a fitted effect of over 50% in size
The depositor's hits bear a star; u = inconclusive; x = no result given; [ ] = another dose, or the depositor's remark. Calls follow the shape of the dose curve; as a rule, active = well fitted curve in the direction sought with a large enough effect; inconclusive = small, poorly fitted or top-dose-only effect, or another doubt; inactive = no such curve, though single readings can be large; an effect the other way counts as inactive or inconclusive. Potency is read from the fitted curve at half-maximal effect.

SMILES	PLK1 PBD inh	BAZ2B block	HP1b binding inh	G9a block	VDR inh	JMJD2A Tudor inh
CC(C)C[C@@H](NC(=O)[C@@H](Cc1ccccc1)NC(=O)c1cnccn1)B(O)O	x	x	x	1%[12.7 µM]	14%	x
O=C(/C=C/c1ccc(O)c(O)c1)OC(Cc1ccc(O)c(O)c1)C(=O)O (configuration not stated)	-12%	40µM*	u	3.5µM*	-11%	13µM*
CCN(C(=O)COC(=O)c1ccc(S(=O)(=O)N2CCCc3ccccc32)cc1)C1CCS(=O)(=O)C1 (configuration not stated)	1%	-12%	49%	-5%	-12%	-12%
CC1CN(C(=S)Nc2ccc(Cl)cc2)CC(C)O1 (configuration not stated)	3%	5%	32%	-14%	-25%	1%
O=C(Nc1ccccc1N1CCOCC1)c1cc2c(s1)CCCCC2	-4%	7%	11%	9%	-7%	-2%
Fc1ccc(NC(=S)NN=Cc2ccccc2Cl)cc1	-1%	x	27%	x	-10%	-25%
O=C(CSc1ncn[nH]1)c1ccc(OC(F)F)cc1	1%	-14%	19%	25µM*	-4%	4%
Cc1sc(NC(=O)C2c3ccccc3Oc3ccccc32)c(C(=O)OC(C)C)c1C	x	-7%	10%	2%[59 µM]	-12%	-16%
CCOc1cc(/C=C2\C(=O)N(c3cccc(C(=O)O)c3)N=C2C(F)(F)F)ccc1OCC(=O)Nc1ccccc1OC	x	50µM*	x	x	x	x
CC(C)C[C@@H](CN)NC(=O)c1nc[nH]c1C(=O)N[C@@H](CC(C)C)C(=O)CNC[C@H](C)NC(=O)c1nc[nH]c1C(=O)N[C@@H](C)C(=O)O	-14%	x	50%	x	-11%	79µM*
O=C(CCSc1nc(-c2ccco2)cc(C(F)(F)F)n1)N1CCCc2ccccc21	-7%	0%	44%	16µM*	-13%	-9%
Fc1cccc(Cl)c1CNn1cn[nH]c1=S	4%	-34%	55%	8.9µM*	0%	50µM*
CC(C)(C)C1CCc2c(sc(NC(=O)C3CCCO3)c2C(N)=O)C1 (configuration not stated)	-11%	u	-17%	22%[0.501 µM]	10%	u
Cc1sc(NC(=S)NC(=O)c2ccccc2)c(C#N)c1C	12µM*	x	-2%	x	-14%	-16%
COc1cc(/C=N/NC(=O)CCN2CCN(C(c3ccccc3)c3ccccc3)CC2)ccc1O	-6%	u	-12%	79µM*	9%	u
NS(=O)(=O)c1ccc(N=NN2CCCCC2)cc1	-8%	0%	9%	u	5%	-17%
CN1CCc2c(sc(NC(=O)CS(=O)(=O)c3ccccc3)c2C(N)=O)C1	-12%	-11%	10%	50µM*	10%	-21%
CCOc1cc(-c2sc(Nc3ccc(CC)cc3)n[n+]2-c2ccccc2)ccc1OC	-23%	u	-12%	-11%[2.33 µM]	-9%	u
COc1ccc(NC(=O)c2ccco2)cc1NC(=O)COc1ccccc1[N+](=O)[O-]	-1%	1%	35%	16%	-7%	-8%
Clc1ccc(CSc2nnc([C@@H]3CCCN3)o2)cc1Cl	-3%	u	61%	u	1%	-16%
COc1cc(/C=N/NC(=O)c2cccs2)ccc1O	4%	-4%	76%	x	-4%	0%
COc1ccc(CC(=O)OCC(=O)Nc2ccc3[nH]c(=O)[nH]c3c2)cc1	-1%	9%	19%	u	-7%	-10%
CCC(COC(=O)c1ccccc1)Oc1cc(NCc2ccccc2)c2ncn(C(C)C)c2c1 (configuration not stated)	-16%	x	-21%	x	79µM*	45µM*
Cc1ccc(/C=C2\C(=O)ON=C2c2ccccc2)o1	u	-20%	u	-13%	u	-34%
O=C(NCc1ccc(Cl)cc1)C1CCN(C(=O)c2ccc(Cl)cc2)CC1	-6%	12%	36%	-30%	-15%	-10%
SMILES	PLK1 PBD inh	BAZ2B block	HP1b binding inh	G9a block	VDR inh	JMJD2A Tudor inh
CN(C)c1ccc(NC(=O)Nc2ccc3c(c2)nnn3C)cc1	-5%	-21%	11%	8%[0.501 µM]	-2%	-24%
C/C(=N\NC(=O)c1ccncc1)c1ccc(N2CCOCC2)cc1	-24%	3%	-1%	28%[12.7 µM]	-8%	-3%
COc1ccccc1N1CCN(C(c2ccccc2)c2nnc(-c3ccccc3Cl)o2)CC1 (configuration not stated)	x	-27%	47%	-12%[59 µM]	4%	-22%
COc1cc(NC(=O)c2cc([N+](=O)[O-])ccc2NC(=O)CN2CCN(c3ccccn3)CC2)cc(OC)c1	-8%	-3%	-19%	x	0%	-28%
CCN(CC)C(=O)C1CCCN(C(=O)c2oc3ccc(C)cc3c2C)C1 (configuration not stated)	-3%	-4%	12%	24%	3%	-20%
c1ccc2c(c1)Nc1nccnc1S2	15µM*	-1%	-23%	u	u	45µM*
CCC(CC)C(=O)NCc1ccccc1Cl	-7%	12%	13%	17%[59 µM]	10%	1%
C/C(=C\c1cccc(Br)c1)C(=O)c1c(C)cc(C)[nH]c1=O	1%	-2%	9%	17%[2.33 µM]	11%	-9%
COC(=O)/C=C1/S/C(=N/NC(=O)c2ccccc2C)NC1=O	1%	56µM*	38%	2µM*	-3%	u
CC(=O)c1cccc(NC(=S)NCc2ccco2)c1	-15%	-31%	12%	-5%	-24%	-17%
COc1ccc(N2CCN(c3nc4ccc(C)cn4c(=O)c3C=O)CC2)cc1	-6%	u	14%	45µM*	9%	u
C=CCNc1nc(C(=O)OCC(=O)c2ccc(OC)cc2OC)cs1	-2%	7%	22%	21%	-5%	-8%
CCN(CC)CCOC(=O)C(Cc1cccc2ccccc12)CC1CCCO1 (configuration not stated)	-6%	50µM*	u	-22%	10%	20µM*
COc1cc(/C=N\NC(=O)CNC(=O)C(c2ccccc2)c2ccccc2)ccc1O	-6%	-24%	0%	7%	5%	-18%
Cc1ccc(C)c(OCCC(=O)OCC(=O)NCc2ccccc2)c1	-17%	-2%	-8%	0%	-13%	-12%
Cc1ccc(C(=O)Nc2cccc(C(=O)N3CCOCC3)c2)cc1Cl	3%	-4%	29%	56%	-3%	-5%
COc1ccc2c(C)c(CCC(=O)NCCc3ccc(Cl)cc3)c(=O)oc2c1	x	-5%	22%	0%[59 µM]	-4%	-17%
